ANO1 activ: TMEM16A chloride channel activators or potentiators, primary screen, cell-based, HTS. Anoctamin-1 (Mus musculus), Q8BHY3. HEK293 TMEM16A/YFP-H148Q/I152L, iodide quench fluorescence; active compounds read low. B-score at 10 µM. 340,000 tested, 0.3% active. AID 623877, 2012;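 active = fluorescence-ratio B-score plate-corrected deviation score at least 3 library SD below zero, with starting fluorescence score within 5 deviations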;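 note: channel opened by trigger with iodide after compound preincubation; score built on the fluorescence ratio of max minus min over baseline; more negative score means more quench and so TMEM16A activation or potentiation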
TMEM16A inh: TMEM16A chloride channel inhibitors, primary screen, cell-based, HTS; HEK293 TMEM16A/YFP iodide influx fluorescence, ionomycin; normalized B-score (activity score, 25-100; higher = stronger inhibition) at 10 µM; 310,000 tested, 1.2% active; AID 588511, 2011;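 active = ratio plate-corrected score three or more library SD toward inhibition, starting fluorescence score within five deviations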;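 note: score derived from kinetic fluorescence span divided by baseline fluorescence per well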
PP1 inh: PP1-alpha phosphatase inhibitors, primary screen, counter-screen for PP5 inhibitor project, biochemical, fluorescence, OMFP substrate, single point. Serine/threonine-protein phosphatase PP1-alpha catalytic subunit (Homo sapiens), P62136. inhibition, % at 6.7 µM. 320,000 tested, 0.9% active. purified PP1alpha;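 active = inhibition above the mean inhibition of all tested compounds plus 3 SD, computed separately for each screening campaign, cut at about 15% in these data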
Target sequence (P62136 whole entry, looked up): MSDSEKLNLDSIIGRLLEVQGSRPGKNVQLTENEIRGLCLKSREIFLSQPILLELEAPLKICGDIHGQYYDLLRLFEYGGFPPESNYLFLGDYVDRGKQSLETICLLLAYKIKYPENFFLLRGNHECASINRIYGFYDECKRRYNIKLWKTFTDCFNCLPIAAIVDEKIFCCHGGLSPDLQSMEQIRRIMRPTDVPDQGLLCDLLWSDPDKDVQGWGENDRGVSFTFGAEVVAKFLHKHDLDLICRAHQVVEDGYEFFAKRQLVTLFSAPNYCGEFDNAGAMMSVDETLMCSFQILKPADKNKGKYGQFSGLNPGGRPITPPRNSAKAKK
PREPL inh: PREPL enzyme inhibitors, primary screen, biochemical, fluorescence polarization | inhibition, % at 5.96 µM | Prolyl endopeptidase-like (Homo sapiens), Q4J6C6 | 320,000 tested, 0.68% active | recombinant PREPL, fluorescence polarization activity-based probe | AID 2751, 2010; in the data active = inhibition above about 43%
FID counter: compounds displacing fluorescent DNA intercalator, primary screen, artefact control for HCV NS3 helicase inhibitor project, biochemical, FID fluorescence; inhibition, % at 7.9 µM; 290,000 tested, 0.17% active; DNA fluorescent intercalator displacement; in the data active = inhibition above about 37%;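 note: higher means more ethidium bromide displaced from hairpin DNA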
PP5 primary: PP5 phosphatase inhibitors, primary screen, biochemical, fluorescence | purified PP5c, OMFP substrate fluorescence | inhibition, % at 6.7 µM | 320,000 tested, 0.18% active;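 active = inhibition above the campaign's mean inhibition across all tested compounds plus 3 SD, cut at about 9.5% in these data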
Hits are given with their value; . = inactive; / = not tested or not shown. An excerpt weighted towards active compounds, which were near 2.7% of everything screened.

SMILES	ANO1 activ	TMEM16A inh	PP1 inh	PREPL inh	FID counter	PP5 primary
COc1ccc(C2CC(c3ccccc3)=NN2C(=O)CN2N=NC3C(=O)N(c4cccc(F)c4)C(=O)C32)cc1 (stereo unspecified)	.	.	17	.	.	.
COc1ccccc1N1CC(C)(C)C(=O)N(C(=O)c2c(F)cccc2Cl)C1=S	.	.	.	.	.	.
COc1ccc(/C(C)=N/NS(=O)(=O)c2cc(C)ccc2C)c(OC)c1	.	.	.	.	.	.
O=C(Nc1nc(-c2cccs2)cs1)c1ccc(Cl)s1	.	25	.	.	.	.
S=c1[nH]nc(C2CCCCC2)o1	.	.	.	.	.	.
CCC(=O)Nc1cc(SCCO)cc([N+](=O)[O-])c1	.	100	.	.	.	.
CC12CCC(C(S(=O)(=O)Nc3ccccc3)C1=O)C2(C)C (stereo unspecified)	.	/	/	/	/	/
O=C(COc1ccccc1Br)c1ccc2c(c1)OCO2	.	.	.	.	/	.
CCOc1ccc2nc(N(CCCN(C)C)C(=O)c3ccc4c(c3)CCCC4)sc2c1	.	.	.	.	39	.
COc1ccccc1Oc1coc2cc(OC(=O)N3CCOCC3)ccc2c1=O	.	.	.	.	.	.
COc1ccccc1NC(=O)COc1cccnc1[N+](=O)[O-]	.	/	/	.	/	/
CC(C)(C)c1ccc(NC(=O)C(=O)C2C(=O)Nc3ccccc32)cc1 (stereo unspecified)	.	.	.	.	.	.
CCc1nnc(NC(=O)COc2ccccc2[N+](=O)[O-])s1	.	.	.	.	.	.
CC(=O)Oc1cc2c(C(=O)NCc3ccncc3)c(C)oc2c2ccccc12	-20.9	.	.	.	/	.
COC(=O)c1cc(C)nc2c1C(=O)C(=O)C=C2N1CCOCC1	.	.	16	.	.	.
CN(CC(=O)Nc1cc(S(=O)(=O)N2CCCCCC2)ccc1Cl)Cc1ccc2c(c1)OCO2	-14	/	.	.	/	.
Cc1ccc(NC(=O)CSc2nn(-c3ccccc3)c(=S)s2)cc1S(=O)(=O)N(C)C	.	25	.	.	.	.
C=CCCO[C@@H]1O[C@@H](C)[C@H](O)C[C@H]1O	.	/	.	.	/	.
O=S(=O)(Nc1ccc(Br)cc1)c1cccc(NS(=O)(=O)c2cccs2)c1	.	/	/	/	/	/
CS(=O)(=O)NCCNc1ncc(C(F)(F)F)cc1Cl	.	.	.	.	.	.
O=C(CN1CCN(C/C=C/c2ccccc2)CC1)Nc1cc([N+](=O)[O-])ccc1Cl	.	.	.	48.6	.	.
CS(=O)(=O)c1ccc(-c2sc3ccccc3c2C(=O)N2CCN(c3ccc(F)cc3)CC2)cc1	.	/	/	.	/	/
N#C/C(=C\c1cccs1)Sc1nc2ccccc2s1	-19.8	.	.	.	.	.
N#CC1=C(N)C(C#N)(C#N)[C@H](c2ccoc2)[C@H]2CN(Cc3ccccc3)CC=C12	.	.	.	52	.	.
Cc1c(O)ccc(C(=O)COc2ccc(F)cc2)c1O	.	.	.	.	.	.
SMILES	ANO1 activ	TMEM16A inh	PP1 inh	PREPL inh	FID counter	PP5 primary
Cc1ccc2c(Cl)c(C(=O)Nc3cccnc3)sc2c1	.	.	.	.	.	.
COc1ccccc1CNc1cc(CSc2ccc(Cl)cc2)nc(C)n1	.	25	.	.	.	.
CCOc1ccc(OCC)c(NC(=O)CCNS(=O)(=O)c2cc(Br)cnc2N)c1	.	.	.	.	.	.
Cc1nn2c3ccccc3n(Cc3ccccc3)c2nc1=O	-20	.	.	.	.	.
CCOc1ccc(-n2c(-c3ccccc3)nnc2-c2ccccc2)cc1	.	.	15.9	.	.	.
O=C(NCCOc1nc(N2CCOCC2)nc(N2CCOCC2)n1)Nc1ccc(Cl)cc1	-14.6	.	.	.	.	.
O=C1Nc2ccc(C(=O)O)c(O)c2C1=O	.	/	/	/	/	/
COC(=O)C(Cc1ccc(OC(=O)c2ccc(C(F)(F)F)cc2)cc1)N1Cc2ccccc2C1=O (stereo unspecified)	.	100	.	.	.	.
O=c1c2c(n3cnnc3n1-c1ccccc1)-c1ccccc1CC21CCCCC1	.	.	.	.	.	.
COc1cc(NC(=O)c2c(-c3ccccc3Cl)noc2C)c2ncccc2c1	.	.	.	.	/	.

Screening results from PubChem BioAssay.
